Common to all, as to test: DAPPL (digital affinity profiling via proximity ligation, sequencing); 10 mM Tris-HCl pH 7.5, 50 mM NaCl, 1 mM DTT, 4% glycerol, room temperature, 30 min; GST-TFs on glutathione beads, 16-mer random dsDNA library, 0.1% formaldehyde crosslink after washing; high values mean tight binding
In assay [1] the target is T1, FEV (Homo sapiens, UniProt Q99581 1-238).
T1 sequence: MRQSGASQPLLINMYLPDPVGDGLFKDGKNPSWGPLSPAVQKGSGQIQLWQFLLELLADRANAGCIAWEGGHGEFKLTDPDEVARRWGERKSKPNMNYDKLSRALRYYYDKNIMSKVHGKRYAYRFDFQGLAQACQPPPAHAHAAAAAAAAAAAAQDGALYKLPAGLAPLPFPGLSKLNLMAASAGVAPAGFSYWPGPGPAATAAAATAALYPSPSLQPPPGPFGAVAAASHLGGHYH
The conditions noted are these: protein: recombinant; tags: N-terminal GST; dsDNA, one strand shown. Summed up: (§1)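 Sequencing on an Illumina NextSeq500 followed washing, crosslinking with 0.1% formaldehyde, proximity ligation (BsaI/T4 ligase, 1 h, 37 °C) and PCR amplification of pools that had been incubated for 30 min at room temperature with 200 nmole of a random double-stranded 16-mer DNA library in Tris/NaCl/DTT/glycerol buffer. Each pool held DNA-barcoded human transcription factors, expressed in yeast as GST fusions and captured on glutathione beads, plus a tag-only sample. Binding signal is a hexamer's read frequency for a factor divided by its frequency in the tag-only sample.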

For assay [2], the target named is ETV5 (Homo sapiens, UniProt P41161 1-510). The conditions noted are these: protein: recombinant; tags: N-terminal GST; dsDNA, one strand shown. Summed up: as §1
Assay [3] concerns the target HSF1 (Homo sapiens, UniProt Q00613 1-529). The conditions noted are these: protein: recombinant; tags: N-terminal GST; chain copies: 3; dsDNA, one strand shown. Summed up: as §1
Assay [4] concerns the target T2, SPIC (Homo sapiens, UniProt Q8N5J4 1-248).
T2 sequence: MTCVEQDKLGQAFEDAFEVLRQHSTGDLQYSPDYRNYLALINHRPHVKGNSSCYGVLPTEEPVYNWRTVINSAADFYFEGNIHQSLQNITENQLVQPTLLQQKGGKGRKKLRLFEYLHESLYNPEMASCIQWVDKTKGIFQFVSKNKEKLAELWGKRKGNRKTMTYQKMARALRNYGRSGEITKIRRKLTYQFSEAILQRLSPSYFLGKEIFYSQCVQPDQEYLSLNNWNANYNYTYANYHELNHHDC
The conditions noted are these: protein: recombinant; tags: N-terminal GST; dsDNA, one strand shown. An outline of the steps:
as §1

The target in assay [5] is ELF4 (Homo sapiens, UniProt Q99607 1-663). The conditions noted are these: protein: recombinant; tags: N-terminal GST; dsDNA, one strand shown. Summed up:
as §1

For assay [6], the target named is T3, ELK4 (Homo sapiens, UniProt P28324-2 1-405).
T3 sequence: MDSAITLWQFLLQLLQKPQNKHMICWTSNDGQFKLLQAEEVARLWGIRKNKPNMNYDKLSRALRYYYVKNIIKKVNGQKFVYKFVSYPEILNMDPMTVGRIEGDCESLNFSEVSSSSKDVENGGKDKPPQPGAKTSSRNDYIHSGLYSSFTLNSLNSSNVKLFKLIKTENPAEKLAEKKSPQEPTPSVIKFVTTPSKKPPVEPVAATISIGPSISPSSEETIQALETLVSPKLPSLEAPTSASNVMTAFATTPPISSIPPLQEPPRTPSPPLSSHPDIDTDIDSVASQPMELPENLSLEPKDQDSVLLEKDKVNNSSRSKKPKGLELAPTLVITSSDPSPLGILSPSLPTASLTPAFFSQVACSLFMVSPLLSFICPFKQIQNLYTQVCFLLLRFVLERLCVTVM
The conditions noted are these: protein: recombinant; tags: N-terminal GST; dsDNA, one strand shown. An outline of the steps: as §1

For assay [7], the target named is T4, ETV2 (Homo sapiens, UniProt O00321 1-342).
T4 sequence: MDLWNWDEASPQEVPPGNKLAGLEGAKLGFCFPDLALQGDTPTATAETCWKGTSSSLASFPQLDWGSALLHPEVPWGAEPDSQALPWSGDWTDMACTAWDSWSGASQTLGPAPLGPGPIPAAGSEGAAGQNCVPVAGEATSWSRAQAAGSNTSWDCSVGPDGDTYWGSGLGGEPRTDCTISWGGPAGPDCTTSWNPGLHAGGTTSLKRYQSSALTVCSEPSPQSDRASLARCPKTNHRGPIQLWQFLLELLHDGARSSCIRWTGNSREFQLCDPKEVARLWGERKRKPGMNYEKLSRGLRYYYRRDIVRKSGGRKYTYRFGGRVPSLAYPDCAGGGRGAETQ
The conditions noted are these: protein: recombinant; tags: N-terminal GST; dsDNA, one strand shown. Summed up: as §1

The target in assay [8] is T5, ELF3 (Homo sapiens, UniProt P78545 1-371).
T5 sequence: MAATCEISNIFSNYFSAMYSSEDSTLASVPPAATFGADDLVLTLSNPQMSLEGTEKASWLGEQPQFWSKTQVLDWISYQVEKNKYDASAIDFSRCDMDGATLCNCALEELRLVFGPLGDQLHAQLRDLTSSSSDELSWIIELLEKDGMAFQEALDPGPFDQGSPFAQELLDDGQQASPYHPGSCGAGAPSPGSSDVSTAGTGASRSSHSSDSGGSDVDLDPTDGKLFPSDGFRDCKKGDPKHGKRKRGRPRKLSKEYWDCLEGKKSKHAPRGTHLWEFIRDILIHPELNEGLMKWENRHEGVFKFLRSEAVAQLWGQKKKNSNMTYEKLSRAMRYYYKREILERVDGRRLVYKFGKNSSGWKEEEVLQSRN
The conditions noted are these: protein: recombinant; tags: N-terminal GST; dsDNA, one strand shown. Summed up: as §1

Assay [9] has as its target CRX (Homo sapiens, UniProt O43186 1-299). The conditions noted are these: protein: recombinant; tags: N-terminal GST; dsDNA, one strand shown. Summed up:
as §1

Assay [10] has as its target ETV1 (Homo sapiens, UniProt P50549 1-477). The conditions noted are these: protein: recombinant; tags: N-terminal GST; dsDNA, one strand shown. An outline of the steps:
as §1

Assay [11] concerns the target T6, ERF (Homo sapiens, UniProt P50548 1-548).
T6 sequence: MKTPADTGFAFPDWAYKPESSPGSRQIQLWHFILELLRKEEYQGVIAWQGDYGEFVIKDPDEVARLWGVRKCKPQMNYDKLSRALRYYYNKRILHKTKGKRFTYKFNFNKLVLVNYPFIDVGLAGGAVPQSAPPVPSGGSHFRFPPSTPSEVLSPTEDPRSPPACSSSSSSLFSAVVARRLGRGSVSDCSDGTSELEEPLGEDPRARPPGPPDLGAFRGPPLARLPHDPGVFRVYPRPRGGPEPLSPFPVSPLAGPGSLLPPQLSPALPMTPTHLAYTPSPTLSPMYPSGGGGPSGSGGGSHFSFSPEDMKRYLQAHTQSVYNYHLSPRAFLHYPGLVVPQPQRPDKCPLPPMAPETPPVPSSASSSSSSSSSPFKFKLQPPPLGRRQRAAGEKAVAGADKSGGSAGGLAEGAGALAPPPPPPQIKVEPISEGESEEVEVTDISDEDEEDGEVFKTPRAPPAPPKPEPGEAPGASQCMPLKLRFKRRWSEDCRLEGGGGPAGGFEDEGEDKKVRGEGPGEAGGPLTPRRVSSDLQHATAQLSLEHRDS
The conditions noted are these: protein: recombinant; tags: N-terminal GST; dsDNA, one strand shown. An outline of the steps: as §1

The target of assay [12] is T7, ETV3L (Homo sapiens, UniProt Q6ZN32 1-361).
T7 sequence: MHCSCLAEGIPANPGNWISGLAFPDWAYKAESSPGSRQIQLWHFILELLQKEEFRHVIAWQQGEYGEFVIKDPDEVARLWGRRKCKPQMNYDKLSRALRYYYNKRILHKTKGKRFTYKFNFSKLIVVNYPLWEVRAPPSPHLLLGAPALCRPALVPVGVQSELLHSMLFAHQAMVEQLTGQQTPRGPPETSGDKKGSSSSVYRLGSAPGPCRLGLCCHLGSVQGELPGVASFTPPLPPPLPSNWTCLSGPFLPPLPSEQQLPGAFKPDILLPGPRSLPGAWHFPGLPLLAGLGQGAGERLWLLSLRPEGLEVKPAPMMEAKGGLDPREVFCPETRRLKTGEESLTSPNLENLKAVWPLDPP
The conditions noted are these: protein: recombinant; tags: N-terminal GST; dsDNA, one strand shown. An outline of the steps:
as §1

The target of assay [13] is T8, ETS2 (Homo sapiens, UniProt P15036 1-469).
T8 sequence: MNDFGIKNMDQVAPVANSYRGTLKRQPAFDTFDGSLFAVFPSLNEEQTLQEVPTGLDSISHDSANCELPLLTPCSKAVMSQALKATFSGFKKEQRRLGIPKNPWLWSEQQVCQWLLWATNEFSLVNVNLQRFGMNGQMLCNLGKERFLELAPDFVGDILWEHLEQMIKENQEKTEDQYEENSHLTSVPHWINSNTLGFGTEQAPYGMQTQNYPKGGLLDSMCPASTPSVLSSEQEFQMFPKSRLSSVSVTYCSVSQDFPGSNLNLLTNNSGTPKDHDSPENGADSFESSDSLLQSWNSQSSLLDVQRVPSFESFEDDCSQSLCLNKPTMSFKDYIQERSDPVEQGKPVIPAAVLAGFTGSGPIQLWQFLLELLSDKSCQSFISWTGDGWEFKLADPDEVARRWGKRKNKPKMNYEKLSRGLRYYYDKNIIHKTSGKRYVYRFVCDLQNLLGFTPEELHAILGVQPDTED
The conditions noted are these: protein: recombinant; tags: N-terminal GST; dsDNA, one strand shown. Summed up:
as §1

The target in assay [14] is T9, SPDEF (Homo sapiens, UniProt O95238 1-335).
T9 sequence: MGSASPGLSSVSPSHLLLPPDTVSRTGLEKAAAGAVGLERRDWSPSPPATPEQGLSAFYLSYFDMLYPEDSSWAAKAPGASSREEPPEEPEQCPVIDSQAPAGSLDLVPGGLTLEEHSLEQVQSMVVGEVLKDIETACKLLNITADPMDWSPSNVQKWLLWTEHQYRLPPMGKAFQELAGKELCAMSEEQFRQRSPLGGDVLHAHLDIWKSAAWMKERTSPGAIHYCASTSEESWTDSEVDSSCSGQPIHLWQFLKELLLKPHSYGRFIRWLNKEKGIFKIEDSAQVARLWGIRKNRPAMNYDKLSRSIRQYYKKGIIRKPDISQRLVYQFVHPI
The conditions noted are these: protein: recombinant; tags: N-terminal GST; dsDNA, one strand shown. Summed up: as §1

In assay [15] the target is T10, ETV7 (Homo sapiens, UniProt Q9Y603 1-341).
T10 sequence: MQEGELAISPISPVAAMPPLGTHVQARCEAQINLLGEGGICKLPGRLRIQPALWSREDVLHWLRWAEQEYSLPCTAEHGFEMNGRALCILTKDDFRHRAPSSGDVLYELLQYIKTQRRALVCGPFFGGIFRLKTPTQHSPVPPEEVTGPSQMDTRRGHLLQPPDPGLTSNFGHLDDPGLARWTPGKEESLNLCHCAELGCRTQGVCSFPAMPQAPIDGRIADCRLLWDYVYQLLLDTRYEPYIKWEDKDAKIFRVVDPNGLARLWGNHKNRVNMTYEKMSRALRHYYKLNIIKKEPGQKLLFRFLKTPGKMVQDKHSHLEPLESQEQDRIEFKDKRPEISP
The conditions noted are these: protein: recombinant; tags: N-terminal GST; dsDNA, one strand shown. An outline of the steps:
as §1

In assay [16] the target is T11, ELF5 (Homo sapiens, UniProt Q9UKW6-2 1-255).
T11 sequence: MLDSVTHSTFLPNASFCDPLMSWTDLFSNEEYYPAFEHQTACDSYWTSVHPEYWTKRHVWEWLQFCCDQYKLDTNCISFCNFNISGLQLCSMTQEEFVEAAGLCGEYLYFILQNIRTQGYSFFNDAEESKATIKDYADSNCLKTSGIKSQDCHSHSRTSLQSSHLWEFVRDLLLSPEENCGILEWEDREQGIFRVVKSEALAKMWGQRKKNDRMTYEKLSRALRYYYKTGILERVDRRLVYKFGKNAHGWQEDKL
The conditions noted are these: protein: recombinant; tags: N-terminal GST; dsDNA, one strand shown. Summed up: as §1

The target of assay [17] is T12, ETV3 (Homo sapiens, UniProt P41162-2 1-143).
T12 sequence: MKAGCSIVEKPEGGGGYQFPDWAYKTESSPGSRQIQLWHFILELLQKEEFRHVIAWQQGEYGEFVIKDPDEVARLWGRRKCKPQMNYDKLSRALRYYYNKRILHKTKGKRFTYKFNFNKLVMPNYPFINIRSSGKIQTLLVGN
The conditions noted are these: protein: recombinant; tags: N-terminal GST; dsDNA, one strand shown. Summed up: as §1

Assay [18] concerns the target ETV6 (Homo sapiens, UniProt P41212 1-452). The conditions noted are these: protein: recombinant; tags: N-terminal GST; dsDNA, one strand shown. An outline of the steps: as §1

These results are taken from article PMC7862700, “An all-to-all approach to the identification of sequence-specific readers for epigenetic DNA modifications on cytosine”.

Sequence of ELF4 (Q99607 whole entry): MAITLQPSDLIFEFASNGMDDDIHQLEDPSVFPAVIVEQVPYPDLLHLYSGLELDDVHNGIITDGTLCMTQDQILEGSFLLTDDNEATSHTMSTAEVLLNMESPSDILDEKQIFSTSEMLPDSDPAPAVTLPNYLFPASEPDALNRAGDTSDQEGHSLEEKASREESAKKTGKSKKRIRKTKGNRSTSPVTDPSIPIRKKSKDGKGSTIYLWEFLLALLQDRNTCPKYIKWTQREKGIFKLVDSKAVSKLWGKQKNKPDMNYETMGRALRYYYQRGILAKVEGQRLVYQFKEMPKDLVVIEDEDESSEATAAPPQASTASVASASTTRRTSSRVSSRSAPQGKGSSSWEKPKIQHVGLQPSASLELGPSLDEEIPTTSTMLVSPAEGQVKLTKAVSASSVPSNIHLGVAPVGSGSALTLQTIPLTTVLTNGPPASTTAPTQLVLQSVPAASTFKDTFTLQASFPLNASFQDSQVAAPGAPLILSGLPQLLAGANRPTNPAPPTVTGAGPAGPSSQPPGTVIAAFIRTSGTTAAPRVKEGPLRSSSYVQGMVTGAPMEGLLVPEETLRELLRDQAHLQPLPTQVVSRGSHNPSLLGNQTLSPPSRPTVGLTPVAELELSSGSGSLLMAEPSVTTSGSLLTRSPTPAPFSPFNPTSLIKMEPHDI
Sequence of CRX (O43186 whole entry): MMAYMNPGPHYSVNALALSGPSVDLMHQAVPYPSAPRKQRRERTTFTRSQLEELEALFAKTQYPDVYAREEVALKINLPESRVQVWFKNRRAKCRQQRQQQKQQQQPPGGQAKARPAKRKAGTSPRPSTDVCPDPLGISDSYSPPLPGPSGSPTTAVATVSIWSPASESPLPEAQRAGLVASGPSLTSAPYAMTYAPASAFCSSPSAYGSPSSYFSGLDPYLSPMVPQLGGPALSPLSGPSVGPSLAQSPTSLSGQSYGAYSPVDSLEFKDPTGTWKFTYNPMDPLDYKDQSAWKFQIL
Sequence of HSF1 (Q00613 whole entry): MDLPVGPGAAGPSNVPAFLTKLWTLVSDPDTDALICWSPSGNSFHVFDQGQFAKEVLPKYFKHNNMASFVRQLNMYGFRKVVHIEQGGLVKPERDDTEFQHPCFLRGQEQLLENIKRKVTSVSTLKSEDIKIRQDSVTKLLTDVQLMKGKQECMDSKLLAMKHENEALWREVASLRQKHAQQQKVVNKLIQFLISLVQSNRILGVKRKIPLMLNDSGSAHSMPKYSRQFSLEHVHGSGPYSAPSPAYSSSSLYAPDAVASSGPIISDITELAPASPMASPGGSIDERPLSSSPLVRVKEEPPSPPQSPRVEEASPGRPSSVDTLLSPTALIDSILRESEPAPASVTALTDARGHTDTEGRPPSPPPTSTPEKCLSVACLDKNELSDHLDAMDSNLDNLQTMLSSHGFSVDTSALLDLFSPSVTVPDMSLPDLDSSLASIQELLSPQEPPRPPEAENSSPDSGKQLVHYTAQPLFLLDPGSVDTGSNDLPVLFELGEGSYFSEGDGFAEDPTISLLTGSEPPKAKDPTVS
Sequence of ETV1 (P50549 whole entry): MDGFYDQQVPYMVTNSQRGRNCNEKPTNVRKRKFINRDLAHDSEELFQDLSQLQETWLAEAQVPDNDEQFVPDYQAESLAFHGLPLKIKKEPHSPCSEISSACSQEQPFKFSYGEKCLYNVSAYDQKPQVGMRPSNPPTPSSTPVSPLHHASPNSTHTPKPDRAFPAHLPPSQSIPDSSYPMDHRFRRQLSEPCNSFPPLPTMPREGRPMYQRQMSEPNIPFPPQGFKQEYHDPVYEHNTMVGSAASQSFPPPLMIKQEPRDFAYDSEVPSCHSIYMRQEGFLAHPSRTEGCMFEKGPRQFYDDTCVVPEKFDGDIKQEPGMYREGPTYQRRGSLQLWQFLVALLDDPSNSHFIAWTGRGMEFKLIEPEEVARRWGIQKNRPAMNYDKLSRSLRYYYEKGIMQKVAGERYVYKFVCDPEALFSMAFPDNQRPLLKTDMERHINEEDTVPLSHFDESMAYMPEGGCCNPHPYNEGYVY
Sequence of ETV5 (P41161 whole entry): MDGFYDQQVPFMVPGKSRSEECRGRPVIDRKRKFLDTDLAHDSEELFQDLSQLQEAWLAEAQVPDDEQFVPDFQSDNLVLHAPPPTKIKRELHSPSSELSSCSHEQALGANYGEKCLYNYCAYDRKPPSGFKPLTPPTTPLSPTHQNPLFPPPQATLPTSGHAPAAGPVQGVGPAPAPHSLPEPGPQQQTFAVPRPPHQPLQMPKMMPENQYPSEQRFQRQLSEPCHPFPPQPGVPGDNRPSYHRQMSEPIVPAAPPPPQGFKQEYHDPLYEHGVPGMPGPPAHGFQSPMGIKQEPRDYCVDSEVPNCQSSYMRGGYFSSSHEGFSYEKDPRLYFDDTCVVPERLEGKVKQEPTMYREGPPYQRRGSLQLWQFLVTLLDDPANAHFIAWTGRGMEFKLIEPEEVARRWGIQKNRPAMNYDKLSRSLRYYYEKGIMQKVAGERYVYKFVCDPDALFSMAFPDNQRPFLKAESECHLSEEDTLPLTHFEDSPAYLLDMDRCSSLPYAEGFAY
Sequence of ETV6 (P41212 whole entry): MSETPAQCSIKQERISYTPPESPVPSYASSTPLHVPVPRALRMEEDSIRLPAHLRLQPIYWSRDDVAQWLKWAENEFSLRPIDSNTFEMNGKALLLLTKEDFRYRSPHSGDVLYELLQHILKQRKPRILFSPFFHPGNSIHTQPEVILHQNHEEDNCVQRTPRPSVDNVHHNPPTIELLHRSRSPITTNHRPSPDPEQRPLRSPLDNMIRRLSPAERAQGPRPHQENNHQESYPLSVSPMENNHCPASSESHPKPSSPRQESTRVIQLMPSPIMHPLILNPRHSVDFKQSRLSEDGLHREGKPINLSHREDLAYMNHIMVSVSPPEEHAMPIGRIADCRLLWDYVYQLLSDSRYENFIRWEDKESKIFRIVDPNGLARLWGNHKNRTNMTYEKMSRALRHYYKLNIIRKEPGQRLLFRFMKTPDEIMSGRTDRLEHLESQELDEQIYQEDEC

For the sequence TATTGG, the binding signal is 1.14 fold enrichment (6-mer frequency, TF over GST control) in assay [1]; 1.19 fold enrichment (6-mer frequency, TF over GST control) in assay [2]; 1.2 fold enrichment (6-mer frequency, TF over GST control) in assay [3]; 1.19 fold enrichment (6-mer frequency, TF over GST control) in [4]; 1.21 fold enrichment (6-mer frequency, TF over GST control) in assay [5]; 1.28 fold enrichment (6-mer frequency, TF over GST control) in [6]. Also, the binding signal is 1.14 fold enrichment (6-mer frequency, TF over GST control) in assay [7]; 1.24 fold enrichment (6-mer frequency, TF over GST control) in assay [8]; 1.4 fold enrichment (6-mer frequency, TF over GST control) in assay [9]; 1.13 fold enrichment (6-mer frequency, TF over GST control) in assay [10]; 1.2 fold enrichment (6-mer frequency, TF over GST control) in [11]; 1.18 fold enrichment (6-mer frequency, TF over GST control) in [12]. For the same sequence, the binding signal is 1.23 fold enrichment (6-mer frequency, TF over GST control) in assay [13]; 1.23 fold enrichment (6-mer frequency, TF over GST control) in [14]; 1.19 fold enrichment (6-mer frequency, TF over GST control) in assay [15]; 1.1 fold enrichment (6-mer frequency, TF over GST control) in [16]; 1.17 fold enrichment (6-mer frequency, TF over GST control) in [17]; 1.21 fold enrichment (6-mer frequency, TF over GST control) in [18].
